Reference: the supplement of paper PMC8285479
Counter-ions that a name gives are not always drawn. ± gives the standard deviation of the averaged measurements. Over roughly 1,900 compounds, “normalised cell viability (NPI; 0 = phenylarsine oxide control, 1 = DMSO control)” has its median near 1; the lowest 2% begin near 0.039. The full list was thinned out, with the lowest values kept by preference.

System: NCI-H1944
Test: normalised cell viability (NPI; 0 = phenylarsine oxide control, 1 = DMSO control) (fraction of DMSO control); NCI-H1944 is a non-small cell lung cancer line; higher = more viable cells (less compound toxicity)
Conditions: 6 days
[1] = glucocorticoid arm: hydrocortisone 2.75 uM co-treatment, compound 1 µM
[2] = glucocorticoid arm: hydrocortisone 2.75 uM co-treatment, compound 5 µM
[3] = glucocorticoid arm: hydrocortisone 2.75 uM pre-treated 2 days and continued, compound 1 µM
[4] = glucocorticoid arm: hydrocortisone 2.75 uM pre-treated 2 days and continued, compound 5 µM
[5] = glucocorticoid arm: vehicle, compound 1 µM
[6] = glucocorticoid arm: vehicle, compound 5 µM
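Also: CTB read-out in 384-well plates, triplicate wells, NPI normalised per plate against 1 µM phenylarsine oxide (0) and 0.1% DMSO (1) controls.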

SMILES	normalised cell viability [1]	normalised cell viability [2]	normalised cell viability [3]	normalised cell viability [4]	normalised cell viability [5]	normalised cell viability [6]
CN[C@@H]1C[C@H]2O[C@@](C)([C@@H]1OC)n1c3ccccc3c3c4c(c5c6ccccc6n2c5c31)C(=O)NC4 [Staurosporine]	0.0825 ± 0.0098	0.0186 ± 0.003	0.246 ± 0.01	0.0923 ± 0.017	0.0216 ± 0.0022	0.00445 ± 0.0013
C[C@@H](N)Cc1cnc[nH]1 [Histamine, R(-)-alpha-methyl-, dihydrochloride]	0.997 ± 0.0027	0.997 ± 0.011	1	0.994 ± 0.014	0.9917 ± 0.0045	0.9963 ± 0.0032
NC(CP(=O)(O)O)C(=O)O (racemic) [(±)-2-Amino-3-phosphonopropionic acid]	0.993 ± 0.0066	0.9903 ± 0.0093	1.005 ± 0.0087	1 ± 0.013	0.9877 ± 0.0049	0.998 ± 0.013
CCc1c(C(=O)OC)ncc2[nH]c3cc(OC)c(OC)cc3c12 [Methyl 6,7-dimethoxy-4-ethyl-beta-carboline-3-carboxylate]	1.01 ± 0.016	1.023 ± 0.0058	1.01 ± 0.01	1.03 ± 0.01	0.9997 ± 0.0091	1.003 ± 0.0058
COc1cc(CC(C)N)c(OC)cc1I (racemic) [(±)-DOI hydrochloride]	1.01 ± 0.01	0.983 ± 0.023	0.998 ± 0.013	1.02 ± 0.01	0.998 ± 0.0035	0.994 ± 0.004
Oc1ncc(N(CCCl)CCCl)c(O)n1 [Uracil mustard]	0.972 ± 0.007	1.06 ± 0.011	1.043 ± 0.0058	1.033 ± 0.0058	0.244 ± 0.021	1.01 ± 0.011
C[C@@]12C(=O)OC(=O)[C@]1(C)[C@H]1CC[C@@H]2O1 [Cantharidin]	0.9967 ± 0.0035	0.00641 ± 0.0033	1.05 ± 0.021	0.12 ± 0.057	0.9873 ± 0.0032	0.00459 ± 0.0027
CN(N=O)c1ccc(O)c(O)c1 [Me-3,4-dephostatin]	1.017 ± 0.0058	1.01 ± 0.017	1.007 ± 0.0058	1.05 ± 0.086	1.01 ± 0.011	1.02 ± 0.01
CCCN1CCC[C@@H](c2cccc(C#N)c2)C1 [S(-)-DS 121 hydrochloride]	1.017 ± 0.0058	0.972 ± 0.034	1.01 ± 0.01	0.985 ± 0.033	1.02	1.04 ± 0.047
NCc1cc(O)no1 [Muscimol hydrobromide]	1.006 ± 0.0069	0.993 ± 0.015	1.01 ± 0.013	0.992 ± 0.031	1.01	1.003 ± 0.0061
CCCN1CCC[C@@H]2Cc3n[nH]cc3C[C@H]21 [(-)-Quinpirole hydrochloride]	0.982 ± 0.006	0.992 ± 0.018	0.867 ± 0.22	1.01 ± 0.016	0.985 ± 0.0087	0.9927 ± 0.0045
CCCN1CCC[C@@H]2Cc3n[nH]cc3C[C@H]21 (racemic) [(±)-Quinpirole dihydrochloride]	1.013 ± 0.0058	1.01 ± 0.036	0.893 ± 0.19	1.03 ± 0.01	1.013 ± 0.0058	1.01 ± 0.011
CCN(CCCl)CCOC(C)=O [Acetylethylcholine mustard hydrochloride]	1.01 ± 0.015	1.02 ± 0.034	1.01 ± 0.013	1.11 ± 0.061	0.995 ± 0.0046	1.01 ± 0.015
N.N.[Cl][Pt][Cl] [Cisplatin]	–	–	1.01	–	–	–
Cn1c(CCCC(=O)O)nc2cc(N(CCCl)CCCl)ccc21 [bendamustine hydrochloride]	1.02 ± 0.011	0.348 ± 0.02	1.007 ± 0.0058	0.7867 ± 0.0031	0.9937 ± 0.006	0.0218 ± 0.0032
O=[N+]([O-])c1ccc(O[C@@H]2O[C@H](CO)[C@@H](O)[C@H](O)[C@H]2F)c([N+](=O)[O-])c1 [2,4-Dinitrophenyl 2-fluoro-2-deoxy-beta-D-glucopyranoside]	0.9917 ± 0.004	0.989 ± 0.02	0.991 ± 0.023	0.974 ± 0.03	0.9807 ± 0.0021	0.9817 ± 0.0064
Cc1o[nH]c(=O)c1CC(N)C(=O)O (racemic) [(±)-AMPA hydrobromide]	0.995 ± 0.016	0.983 ± 0.016	0.999 ± 0.0095	0.994 ± 0.025	0.982 ± 0.0027	0.98 ± 0.007
CC(N)c1cccc(Cl)c1Cl (racemic) [(±)-2,3-Dichloro-alpha-methylbenzylamine hydrochloride]	1.006 ± 0.0075	1.02 ± 0.011	1.003 ± 0.0064	1.013 ± 0.0058	0.9993 ± 0.0097	1.001 ± 0.0081
CCCCN1[C@@H]2CC[C@H]1CC(OC(c1ccc(F)cc1)c1ccc(F)cc1)C2 (some centres undefined) [JHW 007 hydrochloride]	0.969 ± 0.017	0.629 ± 0.055	0.987 ± 0.011	0.969 ± 0.011	0.993 ± 0.003	0.228 ± 0.12
CC(N)C(O)c1ccc(O)c(O)c1 (single isomer, unassigned; (-)) [(-)-alpha-Methylnorepinephrine]	1.01 ± 0.012	0.971 ± 0.044	0.995 ± 0.013	0.958 ± 0.034	0.9967 ± 0.0058	0.9977 ± 0.0032
C/C=C(/C)C(=O)O[C@H]1C(C)=C2[C@H]([C@@H]1OC(=O)CCCCCCC)[C@@](C)(OC(C)=O)C[C@H](OC(=O)CCC)[C@@]1(O)[C@H]2OC(=O)[C@@]1(C)O [Thapsigargin]	0.0778 ± 0.015	0.0411 ± 0.016	0.215 ± 0.062	0.101 ± 0.029	0.0393 ± 0.014	0.00585 ± 0.0031
Clc1ccc(N2CC3CCC(C2)N3)nn1	1.003 ± 0.0064	0.979 ± 0.012	0.9903 ± 0.0074	0.9827 ± 0.004	0.9863 ± 0.0075	0.9843 ± 0.0086
C[C@@H]1O[C@@H](O[C@H]2C[C@@H](O)[C@]3(CO)[C@H]4[C@H](O)C[C@]5(C)[C@@H](C6=CC(=O)OC6)CC[C@]5(O)[C@@H]4CC[C@]3(O)C2)[C@H](O)[C@H](O)[C@H]1O [Ouabain]	0.00947 ± 0.006	0.00628 ± 0.0019	0.0931 ± 0.013	0.07 ± 0.028	0.00711 ± 0.0021	0.00424 ± 0.002
C[C@@H]1O[C@@H](O[C@H]2C[C@@H](O)[C@]3(CO)[C@H]4[C@H](O)C[C@]5(C)[C@@H]([C@@H]6COC(=O)C6)CC[C@]5(O)[C@@H]4CC[C@]3(O)C2)[C@H](O)[C@H](O)[C@H]1O [Dihydroouabain]	1.027 ± 0.0058	0.0138 ± 0.013	1.01 ± 0.015	0.143 ± 0.081	0.98 ± 0.017	0.00677 ± 0.002
